The campaign covered roughly 310,000 compounds. About 14,000 (4.5%) showed an effect of 50% or more. The effect is printed as a negative number. For the sample, strong results were picked, then their nearest neighbours and some compounds at random.
molecular target: human ether-à-go-go-related gene (hERG) potassium channel (human, UniProt Q12809); test: primary screen, population patch clamp on CHO cells stably expressing hERG; higher = less effect of the substance
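Further: peak tail current of the secondary pulse compared with the same well before compound.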

Chain of human ether-à-go-go-related gene (hERG) potassium channel (Q12809 whole entry, looked up): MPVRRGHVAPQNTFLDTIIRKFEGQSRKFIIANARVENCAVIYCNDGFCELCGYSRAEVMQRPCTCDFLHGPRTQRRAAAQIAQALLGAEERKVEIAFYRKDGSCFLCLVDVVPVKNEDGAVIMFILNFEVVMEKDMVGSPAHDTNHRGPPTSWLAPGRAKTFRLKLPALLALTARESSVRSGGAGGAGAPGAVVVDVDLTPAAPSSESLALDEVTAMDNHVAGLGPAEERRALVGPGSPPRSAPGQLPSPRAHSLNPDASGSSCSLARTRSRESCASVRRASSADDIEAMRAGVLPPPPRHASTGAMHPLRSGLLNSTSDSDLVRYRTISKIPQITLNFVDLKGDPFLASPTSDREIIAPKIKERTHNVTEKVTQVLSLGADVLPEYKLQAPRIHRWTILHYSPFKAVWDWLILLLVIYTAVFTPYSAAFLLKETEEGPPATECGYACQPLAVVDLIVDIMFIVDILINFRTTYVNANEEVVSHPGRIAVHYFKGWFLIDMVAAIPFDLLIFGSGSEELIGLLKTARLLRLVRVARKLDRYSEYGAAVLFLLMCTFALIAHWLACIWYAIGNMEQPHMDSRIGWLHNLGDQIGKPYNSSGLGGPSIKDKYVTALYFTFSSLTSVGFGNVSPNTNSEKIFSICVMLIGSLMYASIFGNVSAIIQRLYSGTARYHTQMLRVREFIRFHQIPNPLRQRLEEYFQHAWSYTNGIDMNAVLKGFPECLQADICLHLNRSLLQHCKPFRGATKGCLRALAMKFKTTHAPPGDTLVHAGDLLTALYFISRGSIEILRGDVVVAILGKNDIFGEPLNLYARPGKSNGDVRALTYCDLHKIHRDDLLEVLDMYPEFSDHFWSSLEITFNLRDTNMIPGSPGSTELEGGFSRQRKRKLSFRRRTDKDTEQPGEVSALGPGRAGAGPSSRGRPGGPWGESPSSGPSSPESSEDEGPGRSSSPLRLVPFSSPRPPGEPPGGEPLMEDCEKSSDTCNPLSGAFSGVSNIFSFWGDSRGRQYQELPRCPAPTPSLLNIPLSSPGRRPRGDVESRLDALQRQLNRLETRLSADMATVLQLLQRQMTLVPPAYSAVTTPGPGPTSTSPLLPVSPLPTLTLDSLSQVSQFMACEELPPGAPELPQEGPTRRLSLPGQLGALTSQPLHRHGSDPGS

Structure (SMILES)	hERG current change (%, negative = inhibition) at 10uM [%]
COc1ccc(S(=O)(=O)N(CC(=O)N2CCOCC2)c2ccc(F)cc2)cc1OC	10.7
O=C(Nc1cccc(Br)c1)/C(=C\c1cccnc1)NC(=O)c1ccco1	-56.6
COc1ccccc1C(=O)N1CCN(C2CCN(Cc3ccccc3)CC2)CC1	-23.2
COc1ccc(-c2cc(C(=O)N(C)CCc3ccc(OC)c(OC)c3)c3ccccc3n2)cc1	-29.4
COCCC(=O)N1CCCC(C(=O)c2ccc3c4c(cccc24)CC3)C1 (stereo not shown)	-17.8
COC(=O)c1cccc(NC(=O)c2cnn(C)c2)c1	15.9
CCOC(=O)c1c(NC(=O)CSc2nc3c(c(=O)n(C)c(=O)n3C)n2C(C)C)sc(C)c1C	-0.527
CC1=NCCc2c1[nH]c1ccccc21	-22.7
O=C(COC(=O)c1ccccc1Oc1ccccc1)NCc1ccco1	-19.1
CCOc1ccc2nc(NCCNC(=O)C3CC3)c(C)cc2c1	-63.7
CC(=O)n1cc([C@H]2C=C(C(=O)N3CCN(Cc4ccc5c(c4)OCO5)CC3)O[C@@H](OCCCCO)C2)c2ccccc21	-32.7
CCOc1ccccc1-c1nc(CN2CCCN(C(=O)c3ccco3)CC2)c(C)o1	9.83
COc1ccc(N(C(=O)CNC(=O)c2cccs2)C(C(=O)NCC2CCCO2)c2ccccc2)cc1OC (stereo not shown)	4.94
CC(C)CNC(=O)c1cc([N+](=O)[O-])ccc1N1CCOCC1	4.47
O=C(NCC1CCN(C(=O)c2ccc([N+](=O)[O-])cc2)CC1)c1ccc([N+](=O)[O-])cc1	-71.3
CCOc1ccc2c(c1)nc(C)n2C	11.7
Cn1c(=O)c(=O)n(C)c2cc(S(=O)(=O)N3CC(=O)N(CCc4ccccc4)C(=O)C3)ccc21	19.4
COc1ccc(CN2CCN(C(=O)c3ccco3)CC2)cc1	-12.3
O=C(CS(=O)c1cccc(C(F)(F)F)c1)Nc1ccc(Cl)cc1Cl (stereo not shown)	8.83
Cc1c(/C=N/NC(=O)c2cc(Br)ccc2O)c(=O)n(C)c(=O)n1C	3.23
Cc1cc(C(=O)CN2C(=O)c3ccccc3C2=O)c(C)n1C1CC1	-1.31
CN(C)c1ccc(/C=N/N(CCO)C2=NS(=O)(=O)c3ccccc32)cc1	21.8
